GALC G270D act: raises human GALC G270D mutant activity in cells; actives 0.1% (n = 45,000); AID 1159614; 145M-Twi-hGALC-G270D cells (Twitcher mouse brain line with human GALC G270D), HMU-beta-Gal fluorescence, 48 h; Potency, µM (top dose mostly 57.5 µM), hits mostly activators; further: potency means the concentration at half of the fitted maximal effect; 0% is about no effect; nearly all actives have a fitted effect of over 65% in size
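Mutant human GALC (G270D), stably expressed in a Twitcher mouse brain cell line lacking endogenous GALC, is measured in live-treated cells via 6-hexadecanoylamino-4-methylumbelliferyl-β-galactoside hydrolysis (0.1 mM final, pH 5.2) with fluorescent detection.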
FH mod: Identification of activators of human fumarate hydratase by quantitative high-throughput screening | AID 1347055, 2019 | FH coupled MDH/diaphorase resazurin fluorescence, 15 min | actives 0.22% (n = 54,000) | Potency, µM (highest dose often 79.9 µM), for the others: top-dose activity change, negative = inhibition, actives largely listed as inhibitors; further: potency means the concentration at half of the fitted maximal effect; on the % scale 0 is the no-effect control and ±100 the full control effect; the screen sought activators but most active calls are inhibition curves; nearly all actives have a fitted effect of over 45% in size
Target sequence (P07954 whole entry, looked up): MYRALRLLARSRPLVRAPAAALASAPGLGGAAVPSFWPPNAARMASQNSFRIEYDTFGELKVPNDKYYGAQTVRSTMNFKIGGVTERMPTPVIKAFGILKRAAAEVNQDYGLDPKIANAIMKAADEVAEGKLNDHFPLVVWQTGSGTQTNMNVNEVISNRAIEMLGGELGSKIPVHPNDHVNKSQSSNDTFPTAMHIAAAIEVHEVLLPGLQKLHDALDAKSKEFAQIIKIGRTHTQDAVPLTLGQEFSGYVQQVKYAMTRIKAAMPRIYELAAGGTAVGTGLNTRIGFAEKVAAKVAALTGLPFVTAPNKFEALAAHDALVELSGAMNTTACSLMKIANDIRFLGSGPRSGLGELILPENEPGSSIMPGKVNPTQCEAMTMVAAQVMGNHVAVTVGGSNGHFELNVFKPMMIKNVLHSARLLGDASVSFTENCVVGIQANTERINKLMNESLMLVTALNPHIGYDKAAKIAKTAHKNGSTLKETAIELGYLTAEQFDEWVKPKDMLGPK
GPR32 ag: activates human resolvin D1 receptor GPR32 | O75388 | CHO-K1 GPR32 beta-arrestin PathHunter luminescence, 90 min; zero percent set by DMSO-only wells | activation, % at 76.9 µM | actives 2.5% (n = 48,000);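 active means activation of at least 60% and not above a set upper limit, about 1 call in 100 departs from these limits; inconclusive means activation of 40% to 60%, or above that upper limit; inactive means activation under 40%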; further: 0% is about no effect
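CHO-K1 cells stably expressing ProLink-tagged GPR32 and Enzyme Activator-tagged beta-arrestin were seeded at 2,500 cells/well overnight, exposed to compounds for 90 min at 37 °C, then read by beta-Gal complementation chemiluminescence after 1 h detection reagent.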
GALK inhibitor: inhibits human galactokinase; recombinant GALK, Kinase-Glo ATP luminescence, 1 h; Potency, µM (doses to about 57.5 µM), inactives show at the highest dose activity, negative = inhibition, hits mostly inhibitors; 44,000 tested, under 10 active;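 further: plate controls were full GALK reaction for no effect and reaction lacking GALK for full effect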
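Luminescent ATP-depletion readout (Kinase-Glo Plus, 10 min) after 1 h RT reaction of 5 nM GALK, 35 uM ATP, 100 uM galactose, pH 8.0 HEPES buffer. Decreased kinase activity scored as inhibition.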
PTAP-TSG101 blk: inhibitors of HIV-1 PTAP binding to human TSG101, validation; 44,000 tested, under 10 active; AID 1347069; Fluorescence polarization, FITC-PTAP peptide/Tsg101, 20 min; Potency, µM (top dose mostly 115 µM), hits mostly inhibitors; further: potency means the concentration at half of the fitted maximal effect; 0% is about no effect
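FITC-labeled PTAP peptide (50 nM final) binding to Tsg101 binding domain (10 uM final) read by fluorescence polarization after 20 min at r.t. in HEPES pH 7.5 buffer. Actives by CRC class, <25 µM.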
B2AR arrestin ag: ADRB2 beta-arrestin recruitment; P07550; HTLA Tango cells, beta-arrestin recruitment, luciferase luminescence, 18 h; Potency, µM (titrated, usually from 46.1 µM), actives largely listed as activators; 44,000 tested, under 10 active;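 further: potency means the concentration at half of the fitted maximal effect; 0% = DMSO and full agonism = EC100 isoproterenol or metaproterenol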
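Tango cell line, 1% FBS DMEM; cpd titration up to 46 microM; 18 hr, 37 degrees C, 5% CO2. Luciferin/ATP substrate mix added, 15 min RT, luminescence. %Activity, CRC fitting, curve-class categorization.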
Numbers without * were called inactive; i = inactive; ? = inconclusive; · = no result given; ! = a repeat was not active; [ ] = remark or other dose. Rows were chosen to be rich in hits. Some 2.8% of all compounds tested hit in one or more screens of this group. Unless noted, the call rests on the fitted dose curve; in most records, active means well fitted curve in the direction sought with a large enough effect; inconclusive means small, poorly fitted or top-dose-only effect, or another doubt; inactive means no such curve, though single readings can be large; an effect the other way counts as inactive or inconclusive.

SMILES | GALC G270D act | FH mod | GPR32 ag | GALK inhibitor | PTAP-TSG101 blk | B2AR arrestin ag
O=C(COc1ccccc1[N+](=O)[O-])Nc1cccc(-c2nc3ccccc3s2)c1 | i | 3.4% | 83.7* | 0.5% | i | ?
CC(C)CCOc1ccc(C(=O)Nc2sc3c(c2C#N)CCCCC3)cc1 | i | 5.6% | ? | -1.0% | i | i
COc1cc(-c2noc(C3CC(=O)N(c4cc(C)ccc4C)C3)n2)cc(OC)c1OC (centres undefined) | i | ? | 75.8* | -0.2% | i | i
CC(C)C[C@@H]1NC(=O)[C@@H](Cc2ccccc2)NC(=O)C(CCCCCC(=O)C2CO2)NC(=O)[C@@H]2CCCCN2C1=O (some centres undefined) | · | 5.4%[53.3 µM] | · | · | · | ·
CCOC(=O)c1cc2ccc(O)cc2oc1=O | · | 6.5% | · | · | · | ·
Cc1c(-c2ccc(Cl)cc2)c(=O)oc2c(CN3CCCC3)c(O)ccc12 | 39.8µM* | -11.4% | 5.4 | 0.5% | i | i
C#C[C@]1(OC(C)=O)CC[C@H]2[C@@H]3CCC4=C/C(=N/O)CC[C@@H]4[C@H]3CC[C@@]21CC | i | -27.1%[53.3 µM] | 31.1 | · | · | ·
COc1cc(C2c3c(-c4cc(C)ccc4O)n[nH]c3C(=O)N2CCCO)ccc1OCCC(C)C (centres undefined) | i | -3.4% | 102.0* | 2.8% | i | i
CCn1c(CN2CCCCC2)nc2cc(NC(=O)c3ccccc3[N+](=O)[O-])ccc21 | i | -17.8% | -4.2 | 0.4% | i | i
Cc1cccc2nc(-c3cccnc3)c(Nc3ccc(C(C)C)cc3)n12 | i | -4.8% | 61.3* | -7.8% | i | i
CCOC(=O)c1cccc(NC(=O)CN2C(=O)c3ccccc3Sc3ncccc32)c1 | i | -38.4% | 72.0* | 3.3% | i | i
Cc1cc(O)c2ccccc2c1O | i | ? | 80.6* | · | · | ·
O=C(Cc1ccc(F)cc1)NCCc1csc2nc(-c3ccccc3F)nn12 | i | -11.4% | 61.7* | -3.6% | i | i
CCOc1ccc2nc(C)cc(Nc3ccccc3OCC)c2c1 | i | -6.9% | 90.0* | 1.9% | i | i
CCC1CCc2nc3sc(C(=O)Nc4cccc(C(F)(F)F)c4)c(N)c3cc2C1 (centres undefined) | 10µM* | -4.0% | 21.0 | -0.2% | i | i
CC(=O)OC1C(O)CC2(C)C(CCC3(C)C2CC=C2C4C5(CCC(CO[C@@H]6O[C@H](CO)[C@@H](O)[C@H](O)[C@H]6O)(OC5=O)C4(C)O)C(O)CC23C)C1(C)C (some centres undefined) | · | 1.1%[20.6 µM] | · | · | · | ·
CC1CCc2c(sc(NC(=O)c3ccc(Cl)cc3Cl)c2C#N)C1 (centres undefined) | i | -8.4% | 106.0* | 1.7% | i | i
O=C(Cn1c(SCC(=O)Nc2ccc(F)cc2)nc2ccccc21)NCc1ccccc1Cl | i | 6.2% | 70.1* | -1.5% | i | i
O=C(Cn1nc(N2CCN(c3ccccc3)CC2)ccc1=O)NCc1cccc(Cl)c1 | i | -1.2% | 120.5* | -0.2% | i | i
COc1ccc(NC(=O)CN(C)S(=O)(=O)c2ccc3[nH]c4c(c3c2)CCCC4)cc1OC | i | -18.5% | 3.5 | -6.7% | i | i
Cc1ccc(-c2csc(=Nc3ccccc3)n2CCCO)cc1 | i | -20.2% | 86.0* | 8.3% | i | i
CC(C)c1ccc(NC(=O)Cn2c(=O)oc3cc(S(=O)(=O)N4CCCC4)ccc32)cc1 | i | -22.1% | 96.7* | 5.1% | i | i
O=C(c1ccc(F)cc1)N1CCN(CCc2ccncc2)CC1 | i | -14.5% | 3.7 | 16.0% | i | i
COC12CC3C(C(C)C1=CC(=O)O2)C(O)C(OC(C)=O)C1C(C)(C)C(OC(C)=O)CCC31C (centres undefined) | · | 6.0%[53.3 µM] | · | · | · | ·
CCCNc1nc(NCc2ccccc2OC)c2cnn(C)c2n1 | i | -11.7% | ? | -0.2% | i | i
SMILES | GALC G270D act | FH mod | GPR32 ag | GALK inhibitor | PTAP-TSG101 blk | B2AR arrestin ag
Cc1ccc(CCNC(=O)c2cc3c(s2)-c2ccccc2OC3)cc1 | i | 2.8% | 8.7 | -3.6% | i | i
CCOC(=O)c1cccc(NC(=O)c2cc3cc4cc(OC)ccc4nc3s2)c1 | i | -1.1% | 100.8* | -7.9% | i | i
O=C(CC1Nc2cccc3cccc(c23)NC1=O)Nc1ccc(F)cc1 (centres undefined) | i | -23.3% | 64.2* | 0.8% | i | i
O=C(Nc1cccc(C(F)(F)F)c1)c1cc(-c2ccc3c(c2)OCCO3)on1 | i | 1.8% | 94.0* | 0.0% | i | i
O=C(CCNS(=O)(=O)c1ccc2c(c1)CCN2C(=O)C1CC1)N1CCN(c2ccc(F)cc2)CC1 | i | -8.4% | 69.2* | 2.1% | i | i
O=C(CC(c1ccccc1)c1ccccc1)N1CCN(C(c2ccccc2)c2ccccc2)CC1 | · | -5.4% | · | · | · | ·
COC(C)(C)CCn1nc(Nc2c(C)cccc2C)c2cnc(Nc3ccc(OCCN4CCCC4)c(F)c3)nc21 | · | -13.2% | · | · | · | ·
Cc1ccc2ccc3cc(C(=O)Nc4ccc(C)c(F)c4)nc3c2[nH]1 | i | -3.2% | 60.4* | 1.0% | i | i
COc1cc(NC(=O)c2cccc(-n3cc(NC(=O)Nc4cccc(C)c4)cn3)c2)cc(OC)c1OC | · | 4.3% | · | · | · | ·
CC1CCC23COC(=O)C2=CC(O)CC3C1(C)CCC1=CC(=O)OC1O (centres undefined) | · | -0.1%[53.3 µM] | · | · | · | ·
COc1ccc(-c2ccc3c(N4CCOCC4C)nc(N4CCOCC4C)nc3n2)cc1CO (centres undefined) | · | 22.6% | · | · | · | ·
O=C(NCCCc1ccccc1)c1cccc(-c2cc(O)c3ncccc3c2)c1 | · | 5.0% | · | · | · | ·
Cc1ccc(C)c(NC(=O)Nc2cccc(-c3cn4cccnc4n3)c2)c1 | i | 3.3% | 79.7* | 1.9% | i | i
CCc1cccc(NC(=O)Nc2cn(C)c(=O)c3ccccc23)c1 | i | ? | -58.9 | 5.2% | i | i

From PubChem BioAssay
